Four molecules from PubChem BioAssay (NCATS) can be followed below.

Records with an inconclusive call do not appear. A number with no mark means an inactive call. Active and inactive are the calls of the source.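 The calls were made as follows, unless noted: active = compounds whose dose-response curve shows a full or clear partial loss of cell viability, called from curve shape rather than a numeric limit; inconclusive = weak partial curves or an effect only at the top dose; inactive = no dose-dependent loss of viability.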
Potency is read from the fitted curve at half-maximal effect.

The nature of one assay: Cell Viability - BJ (AID 421; calls by dose curve;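 also: cells exposed to compound for 40 hours at 37 °C before readout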). Conditions: BJ fibroblast viability, qHTS. The method, boiled down:
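Normal human BJ foreskin fibroblasts, 1500/well in complete medium, treated 40 hr at 37 °C. Cellular ATP by CellTiter-Glo luminescence; normalized to DMSO and 100 uM tamoxifen, AC50 from Hill fit.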
`Oc1ccccc1O`: the Potency is over 92 µM.
On to `CN(C)c1ccc(C(=C2C=CC(=[N+](C)C)C=C2)c2ccccc2)cc1`, for which the Potency was 1.14 µM (active).
Same read-out and setting: for `Nc1ccc(O)c(C(=O)O)c1` the value was over 92 µM; for `c1cnc2c(c1)ccc1cccnc12`, over 92 µM.

A further assay in a line: Cell Viability - Jurkat (AID 426;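 active = dose-dependent loss of cell ATP signal giving a full or clear fitted curve, ranked by lower potency value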). The following applies: qHTS. The method, boiled down:
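qHTS, 1536-well; Jurkat E6-1, 5000 cells/well, complete medium; cpd 40 hr, 37 °C; CellTiter-Glo 20 min RT; luminescence. AC50 by Hill fit.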
(In general: In qHTS, concentration-response curves come from the screen itself.)
Take `Oc1ccccc1O`: the Potency was 3.17 µM (active).
For `CN(C)c1ccc(C(=C2C=CC(=[N+](C)C)C=C2)c2ccccc2)cc1`, the Potency is 0.0233 µM (active).
Turning to `Nc1ccc(O)c(C(=O)O)c1`, the Potency was over 92 µM.
For the molecule `c1cnc2c(c1)ccc1cccnc12`, the Potency was 8.24 µM (active).

Another assay is described as follows: Cell Viability - Hek293 (AID 427).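 Also: cells exposed to compound for 40 hours at 37 °C before reading.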 The following applies: qHTS. The method, boiled down:
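HEK293 cells in complete medium were exposed to compound for 40 hr at 37 °C, then cellular ATP was read by CellTiter-Glo luminescence. Data were normalized to DMSO (basal) and 100 uM tamoxifen (100% inhibition), and AC50 came from Hill fits.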
Turning to `Oc1ccccc1O`, the Potency was 30.1 µM (active).
Still for that read-out and setting: in the case of `CN(C)c1ccc(C(=C2C=CC(=[N+](C)C)C=C2)c2ccccc2)cc1` it was 0.244 µM (active); in that of `Nc1ccc(O)c(C(=O)O)c1`, over 92 µM.
Take `c1cnc2c(c1)ccc1cccnc12`: the Potency was 2.4 µM (active).
